Where “and” joins values, the source holds several entries; their conditions need not be identical. Identical values can stand only once. Hit rate of the full screen: of about 5,500 compounds, about 2,000 (36%) were called active. Not shown: some 18% with an inconclusive outcome. No stated cut-off is given here; in the data, active means normalized growth mostly below about 0.91 (no sharp cut-off); inconclusive means no clear call, values can overlap the other calls; inactive means mostly above about 0.92. The list shows a part of the results.
Assay: chemical genetic growth profiling, strain panel (AID 1159580);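 further: tested at 20 µM; growth read once vehicle control cultures reached saturation at 30 °C; 1 = growth at the plate median or of vehicle wells; lower values mean less growth of the strain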
Conditions: S. cerevisiae deletion strains, growth OD

Measured: normalized growth

C[C@H]1OC(O[C@H]2[C@@H](O)CC(O[C@H]3[C@@H](O)C[C@H](O[C@H]4CC[C@]5(C)C6CC[C@]7(C)[C@@H](C8=CC(=O)OC8)[C@@H](O)C[C@]7(O)[C@@H]6CC[C@@H]5C4)O[C@@H]3C)O[C@@H]2C)C[C@H](O)C1O (some centres not stated)
inactive: locus YBR021W, strain FUR4, hits give low values 0.986 | locus YBR229C, strain ROT2, hits give low values 1.01 | locus YCL029C, strain bik1, hits give low values 0.989 | locus YDL035C, strain GPR1, hits give low values 0.992 | locus YDL074C, strain BRE1, hits give low values 1.01 | locus YDL101C, strain DUN1, hits give low values 1 | locus YDL134C, strain PPH21, hits give low values 1.01 | locus YDL185W, strain tfp1, hits give low values 0.981 | locus YDL192W, strain arf1, hits give low values 0.988 | locus YDR101C, strain arx1, hits give low values 0.991 | locus YDR150W, strain NUM1, hits give low values 1.02 | locus YDR162C, strain NBP2, hits give low values 1 | locus YDR318W, strain mcm21, hits give low values 1.01 | locus YDR388W, hits give low values 0.999 | locus YDR502C, strain sam2, hits give low values 0.987 | locus YEL061C, strain CIN8, hits give low values 0.999 | locus YER110C, hits give low values 0.986 | locus YER155C, strain BEM2, hits give low values 0.985 | locus YER167W, strain BCK2, hits give low values 0.99 | locus YGL078C, strain dbp3, hits give low values 0.981 | locus YGL086W, strain mad1, hits give low values 0.965 | locus YGL248W, strain PDE1, hits give low values 1.01 | locus YGR135W, strain pre9, hits give low values 1.01 | locus YGR229C, strain SMI1, hits give low values 0.998 | locus YGR252W, strain gcn5, hits give low values 1.02 | locus YHR030C, strain SLT2, hits give low values 1 and 1.03 | locus YHR079C, strain IRE1 (second series), hits give low values 0.998 | locus YHR079C, strain IRE1, hits give low values 1.03 | locus YHR094C, strain hxt1, hits give low values 0.989 | locus YHR129C, strain ARP1, hits give low values 0.999 | locus YHR200W, strain rpn10, hits give low values 1 | locus YIL066C, strain RNR3, hits give low values 1 | locus YIL073C, strain SPO22, hits give low values 1.01 | locus YIL125W, strain kgd1, hits give low values 0.981 | locus YIR030C, strain dcg1, hits give low values 0.989 | locus YJL095W, strain BCK1, hits give low values 1.01 and 1 | locus YJL134W, strain LCB3, hits give low values 1 | locus YJL168C, strain set2, hits give low values 0.996 | locus YJL187C, strain SWE1 (second series), hits give low values 1.02 | locus YJR043C, strain POL32, hits give low values 1.01 | locus YJR066W, strain TOR1, hits give low values 0.965 | locus YKL009W, strain mrt4, hits give low values 0.927 | locus YKL068W, hits give low values 0.994 | locus YKL085W, strain MDH1 (second series), hits give low values 0.988 | locus YKL085W, strain MDH1, hits give low values 0.988 | locus YKR001C, strain vps1, hits give low values 0.986 | locus YLR039C, strain RIC1, hits give low values 1.06 | locus YLR058C, strain SHM2, hits give low values 1 | locus YLR102C, strain apc9, hits give low values 0.99 | locus YLR113W, strain HOG1, hits give low values 0.975 | locus YLR262C, strain YPT6, hits give low values 1.04 | locus YLR268W, strain sec22, hits give low values 0.99 | locus YLR330W, strain CHS5, hits give low values 0.994 | locus YLR342W, strain FKS1 (second series), hits give low values 1.02 | locus YLR371W, strain rom2, hits give low values 0.989 | locus YLR418C, strain cdc73, hits give low values 0.998 | locus YML016C, strain PPZ1, hits give low values 1.01 | locus YML032C, strain rad52, hits give low values 1.01 | locus YML124C, strain tub3, hits give low values 1 | locus YMR078C, strain ctf18, hits give low values 1 | locus YMR223W, strain ubp8, hits give low values 1.01 | locus YMR263W, strain SAP30, hits give low values 1.01 | locus YMR307W, strain GAS1, hits give low values 1.05 | locus YNL067W, strain RPL9B, hits give low values 1.01 | locus YNL183C, strain NPR1, hits give low values 0.989 | locus YNL233W, strain BNI4, hits give low values 0.995 | locus YNL250W, strain rad50, hits give low values 0.983 | locus YNL271C, strain bni1, hits give low values 0.99 | locus YNL298W, strain CLA4, hits give low values 0.989 | locus YNL307C, strain MCK1, hits give low values 0.993 | locus YNL322C, strain KRE1, hits give low values 1.01 | locus YNR052C, strain pop2, hits give low values 0.999 | locus YOL012C, strain htz1 1.48 | locus YOL147C, strain pex11, hits give low values 0.984 | locus YOR061W, strain CKA2, hits give low values 1.01 | locus YOR069W, strain VPS5, hits give low values 0.995 | locus YOR136W, strain idh2, hits give low values 0.98 | locus YOR144C, strain elg1, hits give low values 0.995 | locus YOR184W, strain ser1, hits give low values 0.983 | locus YOR231W, strain MKK1, hits give low values 0.995 | locus YOR316C, strain cot1, hits give low values 0.994 | locus YPL256C, strain CLN2, hits give low values 1.03 | locus YPR119W, strain clb2, hits give low values 0.996 | locus YPR141C, strain kar3, hits give low values 0.99 | locus YPR163C, strain tif3, hits give low values 0.995 | locus YPR167C, strain met16, hits give low values 0.994 | strain wtn01, hits give low values 0.98
